Compound activity as filed in PubChem BioAssay.
DT40 TDP1 CPT – qHTS for Inhibitors of human tyrosyl-DNA phosphodiesterase 1 (TDP1): qHTS in cells in presence of CPT | chicken DT40 Tdp1-/-;hTDP1 cells + 20 nM CPT, ATP luminescence, 48 h | Potency, µM (highest dose often 46.2 µM), without a hit: at the highest dose activity change, negative = growth inhibition, hits mostly inhibitors | 420,000 tested, 12% active | AID 686979, 2013; note: potency is the fitted concentration of half-maximal effect; % is set by controls: 0 for no effect and ±100 for the full control effect; nearly all actives have a fitted effect of over 55% in size
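Chicken DT40 Tdp1-/- cells stably complemented with human TDP1 were seeded at 400 cells/well in medium containing 20 nM camptothecin, exposed to pin-transferred compounds, and grown at 37 °C for at least 48 hr. Viability was read as ATP luminescence.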
DT40 TDP1 no CPT – qHTS for Inhibitors of human tyrosyl-DNA phosphodiesterase 1 (TDP1): qHTS in cells in absence of CPT; 420,000 tested, 15% active; DT40 Tdp1-/- hTDP1 cells, no CPT, ATP luminescence, 48 h; Potency, µM (highest dose often 46.2 µM), for inactives: at the highest dose activity change, negative = growth inhibition, most hits filed as inhibitors; note: potency is the fitted concentration of half-maximal effect; % is set by controls: 0 for no effect and ±100 for the full control effect; nearly all actives have a fitted effect of over 55% in size
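A cellular qHTS used chicken DT40 cells lacking endogenous Tdp1 but carrying stably transfected human TDP1. Compounds were applied without camptothecin, and cell growth kinetics were judged by ATP-dependent luminescence after ≥48 hr.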
IL-1B inflam inh – qHTS for Inhibitors of Inflammasome Signaling: IL-1-beta AlphaLISA Primary Screen | activity change, % at 57.5 µM | 360,000 tested, 4.7% active | THP-1 LPS/ATP IL-1B secretion, AlphaLISA, 16 h; stronger effect = lower value; in the data active = activity change below about -50%; inconclusive = mostly about -30% to -49%; note: % is set by controls: 0 for no effect and ±100 for the full control effect
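Secreted IL-1B measured by AlphaLISA bead assay after 16 h compound exposure of THP-1 cells; compounds (final up to 57.5 uM) added 1 h before LPS (250 ng/mL) and ATP (1.25 mM) stimulation; lower signal means less secretion.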
TDP1 block – qHTS Assay for Inhibitors of Tyrosyl-DNA Phosphodiesterase (TDP1) | Tyrosyl-DNA phosphodiesterase 1 (Homo sapiens), Q9NUW8 | recombinant TDP1, AlphaScreen DNA substrate cleavage | Potency, µM (top dose mostly 130 µM), for the others: at the highest dose activity change, negative = inhibition, most hits filed as inhibitors | 350,000 tested, 0.28% active | AID 485290, 2010; note: potency is the fitted concentration of half-maximal effect; % is set by controls: 0 for no effect and ±100 for the full control effect; nearly all actives have a fitted effect of over 40% in size
Target sequence (Q9NUW8 whole entry, looked up): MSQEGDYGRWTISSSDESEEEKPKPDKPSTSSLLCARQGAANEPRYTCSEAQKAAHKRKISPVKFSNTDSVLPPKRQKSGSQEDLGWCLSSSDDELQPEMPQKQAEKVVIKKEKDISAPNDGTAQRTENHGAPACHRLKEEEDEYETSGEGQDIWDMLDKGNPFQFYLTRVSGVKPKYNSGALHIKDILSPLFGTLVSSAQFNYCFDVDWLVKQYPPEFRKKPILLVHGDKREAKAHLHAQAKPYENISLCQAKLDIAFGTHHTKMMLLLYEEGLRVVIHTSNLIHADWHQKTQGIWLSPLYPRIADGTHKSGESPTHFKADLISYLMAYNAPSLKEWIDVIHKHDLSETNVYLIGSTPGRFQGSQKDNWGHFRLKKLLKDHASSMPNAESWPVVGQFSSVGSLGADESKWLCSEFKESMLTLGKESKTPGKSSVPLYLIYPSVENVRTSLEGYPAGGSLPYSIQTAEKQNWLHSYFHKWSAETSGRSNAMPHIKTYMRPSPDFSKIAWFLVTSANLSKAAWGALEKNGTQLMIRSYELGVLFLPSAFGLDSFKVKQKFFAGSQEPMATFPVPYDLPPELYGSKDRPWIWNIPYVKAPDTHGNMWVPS
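Here, a 5' biotin and 3' phosphotyrosine-FITC DNA oligonucleotide reports Tdp1 activity: intact substrate bridges AlphaScreen beads, while cleavage leaves a 3' phosphate and drops signal. All incubations at room temperature.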
HepG2 tox – qHTS for Inhibitors of TGF-b: Cytotox Counterscreen | HepG2 CAGA-GFP viability, ATP luminescence, 18 h | Potency, µM (top dose mostly 46.1 µM), for the others: at the top dose activity change, negative = cytotoxicity, hits mostly cytotoxic | 410,000 tested, 0.76% active | AID 588856, 2011; note: potency is the fitted concentration of half-maximal effect
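HepG2 CAGA-GFP cells (1000/well, DMEM with 1% FBS) received compound, then TGF-beta at 500 pg/mL final, and were incubated 18 hours at 37 degrees C. Viability was read by CellTiter-Glo luminescence. Media-only wells were set as complete cell-killing and DMSO as no toxicity.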
TGFb inhibitor – qHTS for Inhibitors of TGF-b; Potency, µM (highest dose often 46.1 µM), inactives show top-dose activity, negative = inhibition, hits mostly inhibitors; HepG2 CAGA-GFP TGF-b/SMAD3 reporter, GFP fluorescence, 18 h; TGF-beta stimulated, 500 pg/mL final; AID 588855, 2011; 410,000 tested, 1.2% active; note: potency is the fitted concentration of half-maximal effect; % is set by controls: 0 for no effect and ±100 for the full control effect; nearly all actives have a fitted effect of over 65% in size
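First, reporter cells (HEPG2 CAGA-GFP) rested 2 h at 37 degrees C. Next, compounds were pinned in and TGF-beta added to 500 pg/mL final. After 18 h, GFP was imaged per cell and summed per well.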
An asterisk follows results filed as active; ? = inconclusive; nt = no result shown; [ ] = another dose, or the depositor's remark. Most compounds without a hit are left out; they make up all but 19% or so of the library. Unless noted, calls come from the whole dose curve; as a rule, active = well fitted curve in the direction sought with a large enough effect; inconclusive = small, poorly fitted or top-dose-only effect, or another doubt; inactive = no such curve, though single readings can be large; an effect the other way counts as inactive or inconclusive.

SMILES	DT40 TDP1 CPT	DT40 TDP1 no CPT	IL-1B inflam inh	TDP1 block	HepG2 tox	TGFb inhibitor
COc1ccc(CNC(=O)CN2C(=O)COc3ccccc32)c(OC)c1	-4%	-24%	nt	3%	-2%	3%
Cc1oc(-c2cccc(Br)c2)nc1Cn1c(SCc2cccc(F)c2)nc2cccnc21	?	21µM*	nt	-1%	-11%	?
COc1ccc(CN2CCN(Cc3ccc4ccccc4c3)CC2)cc1OC	?	18µM*	?	nt	-34%	-25%
COCCNC(=O)c1cc2c(=O)n(C)c3ccccc3c2n1C	-10%	-14%	-6	-1%	-15%	-2%
Clc1ccc2nc(C3CCCCC3)c(Cc3ccccc3)n2c1	-7%	-28%	28	nt	-11%	-20%
CCOC(=O)c1ccc(N=Cc2nc(-c3ccccc3)oc2OC(C)=O)cc1	9.2µM*	6.5µM*	-17	3%	-40%	-9%
CCc1nc2c(OCCOC)cccn2c1N(C)C(=O)c1ccco1	0%	-7%	15	nt	8%	2%
CCOc1ccc(CNS(=O)(=O)c2cc3c(cc2C)NC(=O)CO3)cc1OC	-12%	-4%	nt	3%	-15%	0%
c1ccc(CSc2ncccn2)cc1	-3%	-24%	-5	3%	-1%	-2%
COc1ccc(-c2cc(C(=O)N3CCN(c4ccccc4F)CC3)c3ccccc3n2)c(OC)c1	?	18µM*	-2	1%	12%	?
O=C(CSc1nnc2ccc(-c3ccc(F)cc3)nn12)N1CCOCC1	0%	-3%	-13	2%	-10%	-3%
COc1ccccc1CNc1nc2ccc(C)cc2n2nnnc12	-21%	-25%	nt	3%	-15%	20%
COc1cc(C(CC(=O)Nc2ccc(C)c(F)c2)N2Cc3ccccc3C2=O)cc(OC)c1OC (stereo not drawn)	-5%	-2%	nt	6%	-3%	-2%
COc1ccc(C(=O)N2CCC3(CCN(Cc4cc(C(F)(F)F)cc(C(F)(F)F)c4)CC3)CC2)cc1	23µM*	?	nt	nt	nt	nt
COc1cc(CN2CCC(Cc3ccccc3)CC2)cc(OC)c1OC	?	?	-26	nt	-24%	1%
COc1ccc(OCC(=O)Nc2ccccc2N2CCN(C)CC2)cc1	-12%	-22%	-19	15%	21%	12%
COc1ccc2cnn(-c3ccccc3C)c(=O)c2c1OC	10µM*	7.3µM*	20	2%	-25%	-2%
CCc1ccccc1-n1nnc(-c2nsc(NC(=O)c3ccc(C)c(C)c3)n2)c1C	?	18µM*	nt	5%	-40%	10µM*
COc1cc(OC)cc(-c2noc(-c3csc([C@@H]4C[C@H](O)[C@@H](CO)O4)n3)n2)c1	?	15µM*	?	nt	-3%	?
CN(C)c1ccc(N=Nc2ccc(/C=C/c3ccnc4ccccc34)cc2)cc1	?	18µM*	nt	nt	-38%	260%
S=C(Nc1ccccc1Cl)N1CCCCCC1	-19%	-14%	0	8%	5%	0%
COc1ccc(COC(=O)N/N=C2/C[C@@H](O)[C@@H](O)[C@@H]3[C@@H]4C(=O)N(Cc5ccc6c(c5)OCO6)C(=O)[C@H]4CC[C@H]23)cc1	nt	nt	nt	8%[21 µM]	nt	nt
CC(=O)c1cccc(NC(=O)c2c(N3CCCC3=O)c3cc(F)ccc3n2C)c1	nt	nt	nt	11%	-39%	-11%
O=C(NCc1cccnc1)C(=O)C1C(=O)Nc2ccccc21 (stereo not drawn)	-2%	1%	-10	3%	-5%	-9%
Cc1ccc(NC(=O)COc2cccnc2[N+](=O)[O-])cc1S(=O)(=O)N1CCCCC1	13µM*	21µM*	-6	8%	-14%	?
SMILES	DT40 TDP1 CPT	DT40 TDP1 no CPT	IL-1B inflam inh	TDP1 block	HepG2 tox	TGFb inhibitor
CCSc1ncc(Cl)c(C(=O)N2CCN(c3ccccc3OC)CC2)n1	3.3µM*	4.1µM*	nt	9%	-36%	?
C[C@H](O)[C@@H]1C(=O)N2CCc3ccc(-c4ccccc4)cc3[C@@H]2C[C@@H]1N(C)C(=O)c1ccco1	?	15µM*	9	nt	-10%	1%
O=C(NCCCc1nc2ccccc2n1CCCOc1ccccc1)C1CCCCC1	11µM*	10µM*	nt	2%	-7%	-4%
O=C1c2ccc3c4c(ccc(c24)C(=O)N1c1cccc(O)c1)CC3	-8%	?	-3	-1%	-7%	-8%
COCCNc1nc(NCC2CCCCC2)c2sc(-c3ccccc3)cc2n1	15µM*	8.2µM*	-103*	nt	-102%	?
Cc1ccc(C)c(-c2ccc(=O)n(Cc3cccc(Br)c3)n2)c1	-18%	?	-98*	nt	-47%	?
COc1ccc2c(CNC3CCCCCC3)c(C(=O)O)n(Cc3ccc(C)cc3)c2c1	26µM*	?	nt	5%	-17%	?
O=C(CSc1nnc(CNc2ccc(Cl)cc2)o1)Nc1nc2c(s1)CCCC2	15µM*	?	-16	13%	10%	?
O=C(NC1CCCCC1)C1c2ccccc2OCC(=O)N1CC(F)(F)F (stereo not drawn)	-1%	-10%	34	nt	nt	nt
Cc1cnc(NC(=O)Nc2ccc(OCc3ccccc3)cc2)c(Br)c1	?	16µM*	-5	nt	-12%	1%
CN(C)C(=O)N1CCN(c2nc(-c3ccccc3)cs2)CC1	?	?	-23	nt	-46%	-16%
